Screens as filed in PubChem.
Shown is part of a subset that was picked to be rich in hits.
PglD inh = inhibitors of Campylobacter jejuni PglD acetyltransferase; purified PglD enzyme, DTNB colorimetric CoA detection; 360,000 tested, 0.098% active; inhibition, % at 12.5 µM; in the data active means inhibition above about 16%, passing the limit was not always enough; inconclusive means no clear call, values can overlap the other calls
ERp5 block = ERp5 (human) disulfide isomerase inhibition. ERp5 insulin aggregation, absorbance 650 nm, 90 min. inhibition, % at 9.99 µM. 350,000 tested, 0.05% active;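 active means mean replicate inhibition above about 25%, with every replicate also reaching it, limit read from the data, passing the limit was not always enough; inconclusive means only one of those two criteria met; inactive means neither criterion met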
Target sequence (Q15084 whole entry, looked up): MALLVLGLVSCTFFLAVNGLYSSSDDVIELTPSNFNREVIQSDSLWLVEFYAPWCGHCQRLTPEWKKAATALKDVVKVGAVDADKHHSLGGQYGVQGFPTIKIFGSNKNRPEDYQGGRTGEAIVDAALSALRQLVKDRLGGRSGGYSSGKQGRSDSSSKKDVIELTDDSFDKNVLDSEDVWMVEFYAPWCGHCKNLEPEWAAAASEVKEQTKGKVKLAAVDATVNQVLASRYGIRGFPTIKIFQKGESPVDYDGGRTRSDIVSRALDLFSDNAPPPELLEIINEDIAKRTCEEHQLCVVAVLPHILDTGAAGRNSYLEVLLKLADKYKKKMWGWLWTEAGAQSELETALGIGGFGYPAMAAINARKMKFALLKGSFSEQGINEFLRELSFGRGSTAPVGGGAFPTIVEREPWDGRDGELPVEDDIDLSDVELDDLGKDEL
PDI turbidity = blocks human protein disulfide isomerase activity. PDI insulin aggregation turbidity, A650, 90 min. 350,000 tested, 0.052% active. P07237. AID 588391. inhibition, % at 10 µM;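 active means mean inhibition across replicates of 30% or more, whatever share of single replicates reach that level; inconclusive means mean inhibition below 30% while every single replicate reaches 30%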
CendR NRP1 mod = alters CendR peptide binding to human NRP-1; O14786; FAM-RPARPAR peptide binding to NRP-1, fluorescence polarization; inhibition, % at 25 µM; 360,000 tested, 0.85% active; AID 602438;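 active means inhibition or corrected inhibition above about 18%, plus a signal ratio from 0.5 to 1.5, limit read from the data, passing the limit was not always enough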
ALR H2O2 inh = human ALR oxidase inhibition via reduced H2O2 | P55789 | purified ALR, DTT oxidation, H2O2 HRP-luminol luminescence | inhibition, % (test concentration not listed) | 290,000 tested, 3.8% active | AID 485317;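 active means mean replicate inhibition above about 79%, with every replicate also reaching it, limit read from the data; inconclusive means only one of the two criteria met; inactive means mean below limit and not every replicate reaching it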
Target sequence (P55789 whole entry, looked up): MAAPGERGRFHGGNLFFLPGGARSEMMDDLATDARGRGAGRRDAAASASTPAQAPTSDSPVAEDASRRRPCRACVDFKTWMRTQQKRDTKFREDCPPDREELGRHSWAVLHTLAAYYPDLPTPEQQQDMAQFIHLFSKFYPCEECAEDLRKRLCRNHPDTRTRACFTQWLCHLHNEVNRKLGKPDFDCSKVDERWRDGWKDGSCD
ARNT-TACC3 inh = disruptors of human ARNT/TACC3 interaction | inhibition, % at 9.99 µM | Q9Y6A5 | AID 623870 | 390,000 tested, 0.66% active | AlphaScreen His-ARNT PAS-B/GST-TACC3 binding, luminescence; TACC3 fragment carries E629A point mutation;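 active means mean inhibition of replicates at least 50% and at least half of replicates each reaching 50%; inconclusive means half or more replicates reach 50% but mean below 50%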
Large screens that a line does not name were inactive.

C[C@@H]1CN([C@@H](C)CO)C(=O)c2cccc(NS(C)(=O)=O)c2O[C@@H]1CN(C)Cc1ccc(C(=O)Nc2ccccc2N)cc1	none (no result: PDI turbidity, CendR NRP1 mod, ALR H2O2 inh)
OCC[C@H]1C[C@H](O)[C@@H](O)[C@]2(CCCO2)O1	CendR NRP1 mod 38
CCCCN1CC[C@H]2C=CC[C@@H](C(=O)NCc3ccc(OC)cc3)[C@H]2C1=O	CendR NRP1 mod 20.9
Cc1ccccc1OCCCC(=O)Nc1ccc2c(c1)OCO2	ALR H2O2 inh 97.8
COc1ccc(NC(=O)CN(C)C(=O)CSCC(=O)Nc2ccc(C)cc2)cc1	none (no result: ALR H2O2 inh)
Cc1ccc(S(=O)(=O)N[C@H]2C=C[C@H](CC(=O)N3CCC(Cc4ccccc4)CC3)O[C@@H]2CO)cc1	none (no result: PDI turbidity, CendR NRP1 mod, ALR H2O2 inh)
O=C1Nc2ccccc2C12OCCO2	CendR NRP1 mod 34.9
COc1cccc(CNC(=O)C[C@@H]2CC[C@@H](NC(=O)C3CCOCC3)[C@@H](CO)O2)c1	none (no result: PDI turbidity, CendR NRP1 mod, ALR H2O2 inh)
C[C@H]1CN([C@@H](C)CO)C(=O)c2cc(NS(=O)(=O)c3ccc(F)cc3)ccc2O[C@H]1CN(C)Cc1ccccc1	none (no result: PDI turbidity, CendR NRP1 mod, ALR H2O2 inh)
CCC(C)c1c(O)nc(SCC(=O)N2CCCCCC2)[nH]c1=O (stereo unspecified)	ALR H2O2 inh 96.8
CCOc1ccc(-c2nc(-c3cccs3)c(CC(=O)O)s2)cc1OC	ALR H2O2 inh 89 (no result: PglD inh)
COc1cc2c(ccc3cc(OC)c(OC)c(O)c32)cc1O	ALR H2O2 inh 99 (no result: PDI turbidity)
CCOc1ccc(CCN2C(=S)N([C@@H](CC(C)C)CN3CCCC3CN3C(=S)NC[C@@H]3CC(C)C)C[C@@H]2Cc2ccc(O)cc2)cc1 (stereo partly specified)	none (no result: ALR H2O2 inh)
C[C@@H]1CCCCO[C@H](CN(C)C(=O)C2CCCCC2)[C@H](C)CN([C@H](C)CO)C(=O)c2cc(NC(=O)CCC(F)(F)F)ccc2O1	none (no result: PDI turbidity, CendR NRP1 mod, ALR H2O2 inh)
C[C@@H]1CN([C@@H](C)CO)C(=O)c2cccc(NC(=O)c3nc4ccccc4s3)c2O[C@H]1CN(C)Cc1ccc(C(=O)Nc2ccccc2N)cc1	none (no result: PDI turbidity, CendR NRP1 mod, ALR H2O2 inh)
Cc1ccc(N=Nc2ccc(O)cc2)c(Br)c1	ALR H2O2 inh 92.2
CCc1ccc2nc(Nc3nc(COC)cc(=O)[nH]3)nc(C)c2c1	none (no result: PglD inh)
C/C(CCc1ccc2c(c1)OCO2)=N\NC(=S)NC(C)C	ALR H2O2 inh 85.1
CC(C)NC(=O)Nc1ccc2c(c1)C(=O)N(C)[C@H]1CC[C@@H](CC(=O)NC3CCCCC3)O[C@H]1CO2	none (no result: ERp5 block, PDI turbidity, CendR NRP1 mod, ALR H2O2 inh)
Cc1cc(C)n2nc(C(=O)N3CCCC(Nc4ccc(C(C)C)cc4)C3)cc2n1 (stereo unspecified)	ALR H2O2 inh 97.3
NC(=O)COC(=O)c1c2c(nc3ccccc13)CCC2	ERp5 block inconclusive, CendR NRP1 mod 20.0 (no result: PglD inh)
CCCOc1ccc(/C=C2\SC(=S)N(CC3CCCO3)C2=O)cc1 (stereo unspecified)	none (no result: PglD inh, ERp5 block)
CCN(CC)c1ncnc2c1ncn2[C@H]1CN(CCOC)C[C@@H](CO)O1	none (no result: ALR H2O2 inh, ARNT-TACC3 inh)
CCN(CCCNC(=O)c1c(C)cc(=O)oc1C)c1ccccc1	ALR H2O2 inh 99 (no result: PglD inh, ERp5 block)
O=C(CSc1nc2ccccc2o1)N/N=C/c1ccc(C(=O)O)cc1	none (no result: ALR H2O2 inh)
COc1cccc(NC(=S)/C(=C(\[O-])c2ccc([N+](=O)[O-])cc2)[n+]2ccccc2)c1	ALR H2O2 inh 99
COc1ccc(-c2cc3ccc(O)cc3oc2=O)cc1	none
Cc1nnc(SCC(=O)Nc2ccc(F)cc2)n(N)c1=O	none
COc1ccc(S(=O)(=O)NC[C@@H]2CC[C@H]3[C@H](CN3Cc3cc(F)ccc3F)O2)cc1	none (no result: PglD inh, PDI turbidity, CendR NRP1 mod, ALR H2O2 inh, ARNT-TACC3 inh)
O=C(C[C@H]1CC[C@@H]2[C@H](COC[C@@H](O)CN2C(=O)Cc2ccccc2)O1)NC1CCC1	none (no result: PDI turbidity, CendR NRP1 mod, ALR H2O2 inh)
CC1=C(C(=O)OCC2CCCO2)C(c2ccc(O)cc2)NC(=O)N1 (stereo unspecified)	none (no result: ERp5 block)
O=C(c1ccco1)N1CCN(C(=O)c2ccccc2OC(=O)C23CC4CC(CC(C4)C2)C3)CC1	CendR NRP1 mod 20.5 (no result: ERp5 block, ALR H2O2 inh)
COc1cc(OC)c(C2Nc3ccccc3NC3=C2C(=O)CC(C)(C)C3)cc1OC (stereo unspecified)	ALR H2O2 inh 87.3
COc1ccc(CCNC(=O)c2cc3c(=O)n4cccc(C)c4nc3n(Cc3ccco3)c2=N)cc1OC	ALR H2O2 inh 76 (no result: ARNT-TACC3 inh)
O=C1c2ccccc2C(=O)c2[nH]cnc21	CendR NRP1 mod 18
O=S(=O)(/N=C(/Sc1ccccc1)c1ccccc1)c1ccccc1	ALR H2O2 inh 98 (no result: ERp5 block)
CCCCOc1ccc(CSc2nc(C)[nH]c2[N+](=O)[O-])cc1[N+](=O)[O-]	ALR H2O2 inh 98.7 (no result: ARNT-TACC3 inh)
Cc1ccc(NCc2nnc(SCC(=O)Nc3ncc(C)s3)n2Cc2ccco2)c(C)c1	ALR H2O2 inh 98 (no result: ERp5 block)
O=C(CCN1CCCCC1)NCC[C@H]1CC[C@H](NC(=O)Nc2ccc(Cl)cc2)[C@@H](CO)O1	none (no result: PDI turbidity, CendR NRP1 mod, ALR H2O2 inh)
CCOC(=O)/C=C1\Nc2ccccc2OC1=O	ALR H2O2 inh 93.2 (no result: PglD inh)
O=C(Nc1ccc(F)cc1)N1CC(=O)N2[C@H](CO)[C@H](c3ccc(C#Cc4cccnc4)cc3)[C@@H]2C1	none (no result: PglD inh, PDI turbidity, CendR NRP1 mod, ALR H2O2 inh, ARNT-TACC3 inh)
Cc1ccc(-c2c[nH]c(=S)n2-c2ccccc2F)cc1	ALR H2O2 inh 97.9 (no result: PglD inh)
COCc1cc(=O)[nH]c(Nc2nc3ccc(C)cc3o2)n1	ARNT-TACC3 inh 56 (no result: PglD inh, ERp5 block)
C/C(=C\c1ccccc1)C(=O)N1CCN(c2cccc(C(F)(F)F)c2)CC1	CendR NRP1 mod 29 (no result: ERp5 block)
Cc1cccc(NC(=O)NNC(=O)c2ccccn2)c1	ARNT-TACC3 inh 48.1 (no result: ERp5 block)
O=S(=O)(c1ccccc1)c1nc(-c2cccs2)oc1NCCCn1ccnc1	none (no result: ERp5 block)
CCC(=O)N1[C@@H]2c3ccc(/C=C/c4ccccc4)c(=O)n3C[C@H]1[C@H](CO)[C@H]2C(=O)N1CCOCC1	none (no result: PDI turbidity, CendR NRP1 mod, ALR H2O2 inh)
CC(C)c1cn(CC[C@@H]2CC[C@H](NC(=O)C3CCC3)[C@H](CO)O2)nn1	none (no result: PDI turbidity, CendR NRP1 mod, ALR H2O2 inh)
CN(C)c1ccc(/C(=N\O)c2ccccc2)cc1	ALR H2O2 inh 94 (no result: ERp5 block)
COc1ccc(CCSc2nnc(C3CCCCC3)n2N)cc1	ALR H2O2 inh 96 (no result: ERp5 block)
C[C@H](NC(=O)C[C@@H]1CC[C@H](NC(=O)C2CCC2)[C@H](CO)O1)c1ccccc1	none (no result: PDI turbidity, CendR NRP1 mod, ALR H2O2 inh)
O=C(C[C@H]1CC[C@H](NC(=O)Nc2cc(F)ccc2F)[C@@H](CO)O1)NCc1ccccn1	none (no result: PDI turbidity, CendR NRP1 mod, ALR H2O2 inh)
C[C@@H]1CCCCO[C@H](CN(C)CC2CCCCC2)[C@H](C)CN([C@H](C)CO)C(=O)c2cc(NS(C)(=O)=O)ccc2O1	none (no result: PDI turbidity, CendR NRP1 mod, ALR H2O2 inh)
Cc1cccc(N2C(=O)C(O)=C(C(=O)c3cccs3)C2c2ccc(C(C)C)cc2)n1 (stereo unspecified)	ALR H2O2 inh 98.0 (no result: PglD inh, ERp5 block)
COCCn1c(CCc2ccccc2)n[nH]c1=S	ALR H2O2 inh 85 (no result: PglD inh)
N#Cc1cc(-c2ccccc2)oc1NC(=O)c1ccccc1	ALR H2O2 inh 78.8 (no result: ERp5 block)
COCCCNC(=O)C1Cc2cc(S(=O)(=O)N3CCCC3)ccc2N1C(C)=O (stereo unspecified)	none
